In PubChem BioAssay AID1851 (National Center for Advancing Translational Sciences (NCATS), 2009):
Among all 16,000 compounds or so, about 5,800 (36%) were called active. About 23% were inconclusive and are not listed. The list shows a part of the results. Values without a mark were called inactive. Calls come from the whole dose curve; as a rule, active = well fitted curve in the direction sought with a large enough effect; inconclusive = small, poorly fitted or top-dose-only effect, or effect the other way; inactive = no such curve, though single readings can be large or run the other way.

Target: Cytochrome P450 2C19 (Homo sapiens) (UniProt P33261)
Test: Cytochrome panel assay with activity outcomes
Details: recombinant CYP, pro-luciferin dealkylation, luminescence, p450-cyp2c19; series mostly up to 57.1 µM; activity, negative = inhibition: at the top concentration
% is set by controls: 0 for no effect and ±100 for the full control effect.

Sequence of Cytochrome P450 2C19 (Homo sapiens) (P33261 whole entry, looked up): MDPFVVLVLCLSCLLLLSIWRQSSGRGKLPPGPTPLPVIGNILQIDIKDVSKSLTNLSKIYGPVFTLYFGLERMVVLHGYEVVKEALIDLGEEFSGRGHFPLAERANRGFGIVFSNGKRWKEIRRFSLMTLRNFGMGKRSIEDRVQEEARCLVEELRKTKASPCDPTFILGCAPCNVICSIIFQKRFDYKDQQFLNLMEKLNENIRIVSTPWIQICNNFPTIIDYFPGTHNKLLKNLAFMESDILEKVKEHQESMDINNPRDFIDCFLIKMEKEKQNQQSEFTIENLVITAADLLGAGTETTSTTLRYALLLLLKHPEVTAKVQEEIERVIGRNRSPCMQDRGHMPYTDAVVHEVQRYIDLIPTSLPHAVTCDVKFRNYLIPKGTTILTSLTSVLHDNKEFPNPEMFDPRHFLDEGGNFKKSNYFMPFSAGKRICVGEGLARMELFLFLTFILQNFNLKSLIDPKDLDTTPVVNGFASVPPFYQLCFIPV

Compound	activity, negative = inhibition	AC50
O=S(=O)(O)c1ccc2c(N=Nc3cccc4ccccc34)c(O)c(S(=O)(=O)O)cc2c1	13.7% [at 11.4 µM]	
CCN(CC)C(=O)N1CCN(C)CC1	-6.34% [at 25.6 µM]	
O=C1C2C3C=CC(C3)C2C(=O)N1c1ncn[nH]1 (stereo not given)		inactive
O=C(O)CN(CCOCCOCCN(CC(=O)O)CC(=O)O)CC(=O)O	9.23%	
CCC(Sc1nc2cc3c(cc2c(=O)n1Cc1ccco1)OCO3)C(=O)Nc1ccccc1OC (stereo not given)		2.51 µM (active)
Cc1ccc(N2C(=O)C(Cl)=C(NCc3ccccc3)C2=O)c(C)c1		3.16 µM (active)
Cc1cc(C)c(C#N)c(SCc2cc3c(cc2Cl)OCO3)n1		6.31 µM (active)
O=C1CCc2cc(OCCCCc3nnnn3C3CCCCC3)ccc2N1	28.7%	
O=C(Nc1cccc(F)c1)N1CC2(CCN(C(=O)c3cc(C(F)(F)F)cc(C(F)(F)F)c3)CC2)C1	-18.1%	
CCOc1ccccc1NC(=O)CN1CCC(NC(=O)c2ccccc2)CC1		1 µM (active)
O=C(NC1(C(F)(F)F)C(=O)Nc2c1c(=O)[nH]c(=O)n2-c1ccc(F)cc1)c1cccnc1 (stereo not given)	-21.4%	
CCOC(=O)c1c(-c2cccc(C)c2)csc1NC(=O)c1c(-c2ccccc2)noc1C	-30%	
CCN=C1NN=C(c2ccc(C)cc2)CS1		10 µM (active)
CC(Sc1nc(NCc2ccccc2)nc(N(C)C)n1)C(=O)Nc1ccccc1 (stereo not given)		0.794 µM (active)
O=C(CC1C(=O)N(c2ccc(Cl)cc2)C(=S)N1CCc1ccncc1)Nc1ccc(F)cc1 (stereo not given)		0.02 µM (active)
CCOc1ccc(CCNC(=O)CCCN2C(=O)c3ccccc3C2=O)cc1OCC		28.2 µM (active)
CC1(C)[C@@H]2CC[C@]1(CC(=O)O)[C@H](Cl)C2	3.64% [at 11.4 µM]	
COc1ccc(OC(=O)c2ccncc2)cc1		1.41 µM (active)
Cc1ccc(-c2nnc(-c3ccc(NC(=O)c4cccs4)cc3)o2)cc1		6.31 µM (active)
Cc1ccc([N+](=O)[O-])cc1NC(=S)NC(=O)C(C)(C)C		2 µM (active)
CC1CCCN(CCCNC(=O)C2CC(=O)N(c3ccc(F)c(Cl)c3)C2)C1 (stereo not given)		31.6 µM (active)
CCn1cc(C(=O)O)c(=O)c2cc3c(cc21)OCO3	26.5%	

Compound	activity, negative = inhibition	AC50
CCCN(CCC)S(=O)(=O)c1ccc(C(=O)O)cc1	15.8% [at 25.6 µM]	
COc1ccc(N2CCN(C(=S)Nc3cc(C)cc(C)c3)CC2)cc1	-17.2%	
CCOC(=O)c1ccc2nc(C)c(CCC(C)=O)c(Cl)c2c1		5.62 µM (active)
c1ccc2c(c1)oc1c(NCCCn3ccnc3)ncnc12		3.55 µM (active)
Cc1nn(-c2nc3ccccc3[nH]2)c(N)c1-c1ccc(Cl)cc1		4.47 µM (active)
COc1ccc(/C=C/C(=O)Nc2nc(C)cc(C)n2)cc1OC	-10.2%	
OCCCNCc1ccccn1	31.9% [at 11.4 µM]	
O=C(O)c1cccc2cccc(-c3cccc4cccc(C(=O)O)c34)c12	-9.27% [at 11.4 µM]	
CNc1nc(NCCOC23CC4CC(CC(C4)C2)C3)nc(OCC(F)(F)F)n1		1.41 µM (active)
CCOc1c2ccc(C(=O)NCc3ccc4c(c3)OCO4)cc2nn1CC		31.6 µM (active)
Cc1nc2ccccn2c1C(=O)N/N=C/c1ccccc1[N+](=O)[O-]	-3.18%	
CC(=O)Nc1cccc(NC(=O)C2CCCN2C(=O)Nc2ccccc2C)c1 (stereo not given)	-15.2%	
CSc1nc(C)c(CCOC(=O)c2cccc(C)c2)c(=O)[nH]1		3.16 µM (active)
COc1ccccc1-c1nc(NCCN2CCOCC2)c2ccccc2n1	-25.8%	
CC1CCC(C(=O)O)([C@H](Br)C(=O)O)CC1 (stereo not given in full)	-0.894% [at 11.4 µM]	
CC1=NNC(=S)NCCCN2CCN(CCCNC(=S)NN=C(C)C=NNC(=S)NCCCN3CCN(CCCNC(=S)NN=C1)CC3)CC2	27% [at 11.4 µM]	
O=C(c1ccco1)N1CCC2(CC1)CN(C(c1ccccc1)c1ccccc1)C2	-40.8%	
O=C1[C@H]2[C@H]3[C@H](O)[C@H](O)C/C(=N/OC[C@@H](O)COCc4ccco4)[C@H]3CC[C@@H]2C(=O)N1C[C@@H]1CCCO1	-12.6% [at 11.4 µM]	
COC(=O)C/C=C\[C@@H](C)[C@@H](/C=N\OC[C@@H](O)COCc1ccco1)NS(=O)(=O)c1ccc(C)cc1	-9.48% [at 11.4 µM]	
CN(C)CN1C(=O)S/C(=C2/C(=O)N(CN(C)C)c3ccccc32)C1=O	21.4% [at 11.4 µM]	
COc1ccc(/C=N\NC(=O)C2C(=O)NCC2c2ccccc2)cc1O (stereo not given)	-11.8%	
COc1ccc(CN2CN(c3ccc(Cl)cc3)C(=O)N(n3cnnc3)C2)cc1	-16.1%	

Compound	activity, negative = inhibition	AC50
CN(C)c1ccc(-c2cncnc2NCc2cccs2)cc1		0.631 µM (active)
CC(C)n1cc(/C=C2/SC(=O)N(CC(=O)Nc3ccc4c(c3)OCO4)C2=O)c2ccccc21		5.01 µM (active)
COC(=O)[C@@H]1C[C@H]1[C@@H](NC(=O)c1cccnc1)c1ccccc1		inactive
Cc1ccc2c(C)nc(Nc3nc(CSc4nc5ccccc5[nH]4)cc(=O)[nH]3)nc2c1		7.08 µM (active)
CCOC(=O)Nc1ccc(C(=O)Oc2ccccc2)c(O)c1		3.55 µM (active)
COc1ccc(-n2c(=O)c(-c3cc(F)cc(F)c3)nc3cnc(N4CCOCC4)nc32)cc1	-21.1%	
CC(C)(C)C(=O)NC(Nc1cccc2cccnc12)C(Cl)(Cl)Cl (stereo not given)		0.794 µM (active)
COc1cc(/C=C2\SC(=S)N(Nc3ccccc3)C2=O)cc(OC)c1OC		11.2 µM (active)
Cc1cc(C)nc(SCC(=O)Nc2ccccc2[N+](=O)[O-])n1		7.94 µM (active)
COc1ccc(C[N+](C)(C)N)cc1OC	22.8% [at 11.4 µM]	
CCOc1ccc(C(Nc2ccc(C)cc2)P2(=O)OCC(C)(C)CO2)cc1 (stereo not given)		25.1 µM (active)
CCCCn1c(SCC(=O)N2CCCC2)nc2c1c(=O)n(C)c(=O)n2C	-31.9%	
COc1cccc2c1OC1(C)CC2/C(=C(\C)O)C(=O)N1 (stereo not given)		inactive
O=c1c(-c2cc(F)cc(F)c2)nc2cnc(N3CCOCC3)nc2n1C[C@H]1CCCO1	2.14%	
CC(C)(CO[C@H]1C[C@H]2CC[C@@]1(C)C2(C)C)[N+](=O)[O-]	12.6% [at 11.4 µM]	
CCOC(=O)CSc1cc(=O)n(C)c2cc(Cl)ccc12		4.47 µM (active)
CN(CCO)c1nc(N)c2c(N)nc3c(c2c1C#N)CC(=O)N3C1CCCC1	-14.8%	
C=C1C=C(Br)C2(OCCCO2)[C@H]2OC12 (stereo not given in full)	18% [at 11.4 µM]	
COCC(=O)N1CCC2(CC1)CN(C(c1ccccc1)c1ccccc1)C2	-8.51%	
CCCCN=c1sc(C(=O)OC)cc(=O)n1CCCC		2.24 µM (active)
NNC(=O)CCc1ccc2ccc3ccccc3c2c1		0.251 µM (active)
CCNC(=S)NNC(=O)c1cc(C2CC2)nc2ccccc12		28.2 µM (active)

Compound	activity, negative = inhibition	AC50
CCCCCOC(=O)c1c(N)n(CCOC)c2nc3ccccc3nc12		14.1 µM (active)
COc1cccc(Sc2cc(N3CCOCC3)nc(-c3ccccc3)n2)c1		14.1 µM (active)
Cc1c(C)c2c(c(C)c1O)CC[C@@](C)(C(=O)O)O2		inactive
COc1ccccc1-c1cncnc1NCc1cccs1		2 µM (active)
CO/N=C\c1ccc(C(=O)N2[C@H](c3ccc(C)cc3)[C@@H](C)CC[C@H]2C(=O)OC)cc1	-39.6% [at 11.4 µM]	
COC(=O)[C@@]1(Cc2ccccc2)[C@H]2c3cc(C(=O)N4CCCC4)n(Cc4nc5ccccc5[nH]4)c3C[C@H]2CN1C(=O)c1ccccc1		15.8 µM (active)
CCOC(=O)c1nnn(-c2nonc2N)c1-c1ccccc1		2.82 µM (active)
O=C(c1cccc(F)c1)N1CCC2(CC1)CN(c1cccc(-c3ccccc3)c1)C2	1.93%	
COc1ccccc1-c1nccc(NCc2cccnc2)n1		3.98 µM (active)
NCCNC(=O)c1ccc(Cl)cc1		inactive
O=S(=O)(O)c1ccc2cc(N=Nc3cc(S(=O)(=O)O)c4cccnc4c3O)ccc2c1	-22.6% [at 11.4 µM]	
O=C1c2ccccc2C(=O)N1C[C@]1(C(=O)O)NCCS1(=O)=O	-9.77% [at 11.4 µM]	
COc1cccc(-c2cc(C(=O)N/N=C/c3ccc(OC)c(COC(C)=O)c3)c3ccccc3n2)c1		2.51 µM (active)
CCC(=O)Nc1nonc1-c1nc2ccccc2n1N(C(=O)CC)C(=O)CC	-13.8%	
COc1c(/C=N/Nc2ccc([N+](=O)[O-])cc2[N+](=O)[O-])c(C)nn1-c1ccccc1	-25.7%	
Cc1cc(C)c2c(-n3cccc3)n[nH]c2n1		5.01 µM (active)
O=C(O)[C@@H](O)Cc1ccccn1	14.4% [at 11.4 µM]	
COC(=O)c1c(NC(=O)CC2Nc3ccccc3NC2=O)sc(C)c1C (stereo not given)		11.2 µM (active)
Cc1ccccc1Oc1ncnc2sccc12		3.55 µM (active)
